Screens: PubChem BioAssay, Paczesny and Yang Labs, IUPUI and University of Michigan
The full list was thinned out, with hits kept by preference.
ST2 inh – inhibitors of human ST2 (IL1RL1) binding to IL-33, primary screen, biochemical, AlphaLISA | 78,000 tested, 2.3% active | inhibition, % for hits at 17 µM | Interleukin-1 receptor-like 1 (Homo sapiens), Q01638 | AlphaLISA ST2-Fc/biotin-IL-33 interaction, 1 h; in the data active = inhibition above about 30%
Target sequence (Q01638 whole entry, looked up): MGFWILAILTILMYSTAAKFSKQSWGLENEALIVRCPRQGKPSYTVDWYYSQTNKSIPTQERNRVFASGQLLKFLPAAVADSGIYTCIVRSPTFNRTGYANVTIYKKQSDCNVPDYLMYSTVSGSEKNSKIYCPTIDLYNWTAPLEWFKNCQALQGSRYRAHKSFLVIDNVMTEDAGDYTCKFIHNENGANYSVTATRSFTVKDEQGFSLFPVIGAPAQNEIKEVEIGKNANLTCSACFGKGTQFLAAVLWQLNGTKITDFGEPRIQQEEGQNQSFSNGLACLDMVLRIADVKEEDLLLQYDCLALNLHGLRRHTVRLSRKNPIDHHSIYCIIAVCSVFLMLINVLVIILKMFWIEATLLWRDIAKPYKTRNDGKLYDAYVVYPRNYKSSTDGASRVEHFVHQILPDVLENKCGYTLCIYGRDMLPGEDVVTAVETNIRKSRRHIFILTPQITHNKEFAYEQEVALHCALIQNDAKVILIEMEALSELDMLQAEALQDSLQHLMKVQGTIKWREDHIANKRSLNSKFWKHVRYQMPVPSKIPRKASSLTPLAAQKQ
A number is an active result; n = inactive; ! = a repeat was not active.

SMILES	ST2 inh
COc1cc(C(=O)NC(C(=O)O)C(C)C)cc(OC)c1OC (stereo unspecified)	n
COc1ccc(C2CC(c3cccs3)=NN2S(=O)(=O)c2ccc(C)cc2)cc1 (stereo unspecified)	32%!
Cc1cc(C)c(N2CCC(=O)N2)c(C)c1	33%
Cc1cc(C)n(C(C)CNC(=O)c2cccc(Cn3cccn3)c2)n1 (stereo unspecified)	n
CC1(C(=O)Nc2ccc3c(c2)OC2(CCCCC2)O3)CC1(Cl)Cl (stereo unspecified)	n
O=C(COCc1ccccc1)NCc1cnn2ccccc12	n
O=C(CSc1nnc(-c2cccnc2)n1-c1ccccc1)c1ccc(Cl)cc1	n
CCCCOc1ccc(C(=O)Nc2ccc(OCC)cc2[N+](=O)[O-])cc1	n
COc1cc(C(=O)N(c2ccc(F)cc2)C2C=CS(=O)(=O)C2)cc(OC)c1OC (stereo unspecified)	n
CCCOc1ccc(C(=O)Nc2ccc(N3CCCC3)cc2)cc1	n
COc1ccc(OC)c(/C=C2/SC(=Nc3ccc(C)cc3)NC2=O)c1	n
O=C1CCc2cc(S(=O)(=O)N3CCc4ccccc4C3)ccc2N1	n
N#Cc1nc(COc2ccccc2F)oc1N1CCCCC1	53.0%
O=C(CCC(=O)NC1CCCCCC1)NC1CCCCCC1	n
CC(=O)Sc1nc(O)c(C=C2C=c3ccc(C)cc3=NC2=O)[nH]1	31%
Cc1ccc(CCNC(=O)CCc2nc3sc4c(c3c(=O)[nH]2)CCCC4)cc1	n
COC(=O)C1CCN(c2nc(CN3CCCC3c3nccs3)nc3cc(OC)c(OC)cc23)CC1 (stereo unspecified)	n
CCn1c(C(C)NC(=O)C(C)(C)C)nc2ccccc21 (stereo unspecified)	n
COc1ccc(C=C2C(=O)OC(C)(C(C)(C)C)OC2=O)cc1OC (stereo unspecified)	n
COc1ccc(-c2nc3c4c5c(sc4ncn3n2)CCCCC5)cc1OC	n
Cc1ccc(S(=O)(=O)N2CCSC2c2ccc(Br)cc2)cc1 (stereo unspecified)	70%
CCOc1ccc(/C=C2\N=C(SC)SC2=O)cc1	44%
CCCn1c(N2CCOCC2)nc2c1c(=O)[nH]c(=O)n2C	n
COc1cc2c(cc1OC)C(c1ccccc1)NC(=O)C2 (stereo unspecified)	n
Cc1ccc(C)c(NCC(O)Cn2c(C)c(C)c3ccccc32)c1 (stereo unspecified)	n
SMILES	ST2 inh
CCCCN(CC)S(=O)(=O)c1ccc(C(=O)Nc2nnc(CSC)o2)cc1	n
CCOc1ccc(-c2ncnn2-c2ccc(C)c(Cl)c2)cc1	n
CS(=O)(=O)N1CCN(c2cc(-c3ccc(F)cc3)ncn2)CC1	n
Cc1ccc2nc(-c3cccc(N=Cc4cccc([N+](=O)[O-])c4O)c3)oc2c1	n
O=c1[nH]c2ccc(N=Cc3ccc(O)cc3O)cc2[nH]1	n
COc1cccc(CNC(=O)C2=C(C)C(=O)OC23CCN(S(=O)(=O)c2cccs2)CC3)c1	n
CCCNCc1cccc(-c2ccc(C(N)=O)cc2)c1	n
CCOc1cc(-c2ccc(O)cc2)cc(=O)c2c(C)oc(C)c12	n
Cc1ccccc1NC1=CC(=O)CC(C)(C)C1	n
Cc1ccc(C(=O)N2CCc3c(c(C(=O)N4CCNC(=O)C4)nn3CCCc3ccccc3)C2)s1	30%
Cc1ccccc1-c1nc2cc(N=Cc3cc([N+](=O)[O-])ccc3O)ccc2o1	n
CC1=CC[C@@H]2CN(C(=O)c3cc(C(C)C)on3)C[C@@H]2C1	n
COc1ccc(C(=O)Nc2cccc(NC(=O)c3ccccc3Cl)c2)cc1Br	59.0%
Cc1ccc(C(=O)Nc2nc3ccc4sc(C)nc4c3s2)cc1	42%
COc1ccc(CCNc2oc(COc3ccc(OC)cc3)nc2C#N)cc1	36%
O=C(NC1CCCCCC1)c1ccccc1[N+](=O)[O-]	n
O=c1oc2ccccc2cc1C1=Nn2c(nnc2-c2cccc(F)c2)SC1	n
Cc1noc2ncnc(N3CCC(N4CCCC(C(=O)N5CCCC5)C4)CC3)c12 (stereo unspecified)	n
O=C(Cc1cccs1)NC1CC(=O)N(Cc2ccccc2C(F)(F)F)C1 (stereo unspecified)	n
C=CCSc1nnc2c(n1)OC(c1ccncc1)N(C(C)=O)c1ccccc1-2 (stereo unspecified)	n
O=C1CCCC2=C1C(c1ccc(F)c(Oc3ccccc3)c1)Nc1ccccc1N2 (stereo unspecified)	n
N#C/C(=C\c1ccc(-c2ccccc2)o1)C(=O)Nc1cccc2ncccc12	40.0%
Cc1cc(C(=O)NCc2ccc(F)cc2)ccc1[N+](=O)[O-]	52%
COc1cc(/C=C2/C=C(c3ccccc3)OC2=O)cc(OC)c1OC	61%
CCOc1ccc(N2C(=O)S/C(=C\c3ccccc3)C2=O)cc1	n
SMILES	ST2 inh
O=C(O)C1CCCCC1C(=O)N1CCCC1 (stereo unspecified)	n
O=C(O)c1ccc(N2CCCC2)c([N+](=O)[O-])c1	n
CNc1ncnc2c1C(c1ccc([N+](=O)[O-])cc1)c1c(NC)ncnc1O2	n
COc1ccc(-c2cc3cc(Br)ccc3oc2=O)cc1	n
C=CCOc1ccc(C=Nc2ccc(C(C)C)cc2)c(O)c1	41%
COc1ccc(/C=C(\C#N)[N+](=O)[O-])cc1	n
CCCOc1ccc2oc(=O)c3c(c2c1)CCCN3C(=O)CN1CCN(c2ncccn2)CC1	n
CC(C)Oc1ccc(NC(=O)c2ccc([N+](=O)[O-])cc2Cl)cc1	n
CC1=C(C(=O)Nc2ccc(C)cn2)C(c2ccc(C)cc2)C2=C(CCCC2=O)N1 (stereo unspecified)	n
CCN(CC)Cc1c(O)ccc2cc(-c3nc4ccccc4[nH]3)c(=O)oc12	n
O=C(Nc1cccc(-c2ccco2)c1)C1CCN(Cc2cccn2-c2ccccn2)CC1	32%
O=C(COc1ccc(F)cc1)Nc1c(C(=O)Nc2ccc(F)cc2)oc2ccccc12	n
COc1cccc(NS(=O)(=O)c2c(C)noc2C)c1	n
CCOC(CCNC(=O)c1cc2cc3ccc(OC)cc3nc2s1)OCC	n
CCCc1cc(NCC2CNCCOC2)nc(C)n1 (stereo unspecified)	n
COc1ccccc1C(=O)Nc1ccc(-c2nc3cc(C)ccc3o2)cc1	n
COc1ccc(/C=C2\C(=O)Nc3ccc(Br)cc32)cc1O	n
COC[C@H]1CCCN1[C@@H]1[C@H](O)[C@H](CO)O[C@@H]1CNS(=O)(=O)c1ccccc1	n
COc1ccc(C2C(C#N)=C(N)OC3=C2C(=O)CC(c2ccc(C)cc2)C3)cc1 (stereo unspecified)	n
CN(C)c1ccc(CN2CCN(c3ccc([N+](=O)[O-])cc3)CC2)cc1	51.0%
COc1cc(/C=C2\SC(=Nc3c(C)n(C)n(-c4ccccc4)c3=O)NC2=O)ccc1O	n
CCOC(=O)C1C(=O)C=C(c2ccco2)CC1c1cccs1 (stereo unspecified)	n
CCCCCCCCCCCCCCCCCC(=O)OC(CC(=O)O)C[N+](C)(C)C (stereo unspecified)	n
O=C1NC(=O)c2cc(Nc3ccccc3)c(Nc3ccccc3)cc21	n
O=C(Nc1ccccc1I)c1cc([N+](=O)[O-])ccc1Cl	n
SMILES	ST2 inh
O=C(CCN1C(=O)c2cccc([N+](=O)[O-])c2C1=O)Nc1ccccc1F	n
O[C@@H]1C[C@@H](c2nc(-c3ccc(F)cc3)no2)N(Cc2ccc(OC(F)(F)F)cc2)C1	53%
COc1ccc2c(=O)cc(-c3ccc(OC)c(OC)c3)oc2c1	n
COCCNC(=O)[C@@H](C)[C@@H]1CC[C@@]2(C)CC[C@H](NC(=O)c3ccccc3)[C@@H](C)[C@@H]2[C@H]1O	n
O=[N+]([O-])c1cc2c(cc1CN1CCN(c3cccc(Cl)c3)CC1)OCO2	36%
C/C=c1/nc(-c2ccc(F)cc2)n2c1nc1nonc12	n
CC(C)Cn1nc(-c2ccccc2)c2ccccc2c1=O	n
Cc1ccc(C(=O)NC(=C(Cl)Cl)S(=O)(=O)c2ccc(Cl)cc2)cc1	n
Cc1cc2nc(CNC(=O)c3cc(CN4CCOCC4)on3)[nH]c2cc1C	n
Cc1cccc(N=Cc2nc(-c3ccc(Cl)cc3)oc2O)n1	n
